Measured values published in PubChem BioAssay (EPA / NIEHS).
The source holds several records for some structures; these can differ, active in one and inactive in another. Activity calls are given as the source filed them. Rule for the calls: active = hit-call score of the fitted dose curve at least 0.9, where 1 is the maximum; inactive = score below 0.9.

read-out: Vascular cell adhesion molecule 1 (VCAM1), VCAM1 (gene 7412); test: BSK_4H_VCAM1: BioMAP Diversity Plus: 4H Assay for Vascular cell adhesion molecule 1 (VCAM1) Biomarker Activity (AID 2283033); details: primary human endothelial cells (HUVEC); actives raise or lower the signal
Experimental: BSK_4H is a cell-based, multiplexed-readout assay that uses umbilical vein endothelium, a human vascular primary cell, with measurements taken at 24 hours after chemical dosing in a 96-well plate.BSK_4H_VCAM1 is an assay component measured in the BSK_4H assay. It measures VCAM-1 antibody related to regulation of gene expression using ELISA technology.Data from the assay component BSK_4H_VCAM1 was analyzed into 1 assay endpoint. This assay endpoint, BSK_4H_VCAM1, was analyzed with bidirectional fitting relative to DMSO as the negative control and baseline of activity. Using a type of binding reporter, gain or loss-of-signal activity can be used to understand changes in the signaling as they relate to the gene VCAM1. Furthermore, this assay endpoint can be referred to as a primary readout, because this assay has produced multiple assay endpoints where this one serves a signaling function. To generalize the intended target to other relatable targets, this assay endpoint is annotated to the cell adhesion molecules intended target family, where the subfamily is Immunoglobulin CAM.
The levels of cell surface (or secreted, indicated by the prefix "s") biomarker endpoints were measured by ELISA. Overt cytotoxicity to cells in confluent adherent cultures (all systems other than the BT system) was assessed by measuring total protein levels using sulforhodamine B (SRB) staining in parallel cultures at the time of biomarker measurements, indicated as SRB endpoints. For proliferation assays for adherent cell types, individual cell types are cultured at sub-confluence and relative cell numbers quantified by SRB staining at time points optimized for each system (48 h: 3C and CASM3C systems; 72 h: BT and HDF3CGF systems; 96 h: SAg system). SRB was performed by staining cells with 0.1% SRB after fixation with 10% TCA and reading wells at 560 nm.Viability and proliferation of PBMC (T cells) was quantified by Alamar Blue reduction for the SAg and BT systems. For PBMC viability (referred to as PBMC Cytotoxicity within the assay endpoint names), cells were plated (75,000/well in a 96-well plate) and then chemical samples added for 1 h before addition of activators, SEB and TSST-1 (20 ng/mL final concentration each). Cells were incubated for 90 h. Then, Alamar Blue (20 uL/well) (Invitrogen, Cat DAL1100) was added for 6 h, and the plates were read with a fluorescence microplate reader at 546/580 nm (excitation/emission). For PBMC proliferation, cells were plated and activated as above but incubated for only 16 h prior to addition of Alamar Blue. Plates were read after 6 h.

SMILES	outcome	AC50
O=C=NC1CCC(CC2CCC(N=C=O)CC2)CC1 (stereo not given)	inactive	
CC(C)c1ccc(C(C)C)cc1		35.1 µM (active)
COc1cc(C=O)ccc1OC(=O)C(C)C	inactive	
OC1OC[C@@H](O)[C@H](O)[C@H]1O (stereo not given in full)	inactive	
O=C(O)c1cn(C2CC2)c2cc(N3CCNCC3)c(F)cc2c1=O	inactive	
CC(=O)Nc1ccccc1O	inactive	
CC(C)(COC(=O)c1ccccc1)COC(=O)c1ccccc1		20 µM (active)
O=C(O)c1ccc([N+](=O)[O-])cc1	inactive	
CCCCCCCCCC=O	inactive	
CC(=O)[C@H]1CC[C@H]2[C@@H]3CC=C4C[C@@H](O)CC[C@]4(C)[C@H]3CC[C@]12C	inactive	
N#Cc1ccc(CC(=NNC(=O)Nc2ccc(OC(F)(F)F)cc2)c2cccc(C(F)(F)F)c2)cc1	inactive	
C#C[C@]1(O)CC[C@H]2[C@@H]3CCC4=Cc5oncc5C[C@]4(C)[C@H]3CC[C@@]21C		30.1 µM (active)
CCC(=O)OCc1ccccc1	inactive	
O=P(c1ccccc1)(c1ccccc1)c1ccccc1	inactive	
CCn1c2ccccc2c2cc(N)ccc21	inactive	
NCCNCCN	inactive	
CC(=O)OCCC(C)CC(C)(C)C (stereo not given)	inactive	
CCc1c(C)cc(N)c(CC)c1N	inactive	
O=C1CCCCCCCCCCCCCCO1		27.4 µM (active)
CCCCCCCCCCCCCCCCCC(=O)OCC(CC)CCCC (stereo not given)	inactive	

SMILES	outcome	AC50
c1ccc2sc(SN(C3CCCCC3)C3CCCCC3)nc2c1		5.45 µM (active)
Nc1cc([N+](=O)[O-])ccc1O	inactive	
CC1CCC(C(C)CS)CC1S (stereo not given)		29.1 µM (active)
C=CCOC(=O)CCC1CCCCC1	inactive	
OC[C@H]1O[C@H](O[C@]2(CCl)O[C@H](CCl)[C@@H](O)[C@@H]2O)[C@H](O)[C@@H](O)[C@H]1Cl	inactive	
CC(C)Oc1ccccc1O	inactive	
CC(=O)O[C@]1(C(C)=O)CC[C@H]2[C@@H]3C[C@H](C)C4=CC(=O)CC[C@]4(C)[C@H]3CC[C@@]21C	inactive	
Nc1cc([N+](=O)[O-])ccc1Cl	inactive	
CCCCCCCCC=O	inactive	
O=C(O)c1cn(-c2ccc(F)cc2)c2cc(N3CCNCC3)c(F)cc2c1=O	inactive	
C[C@H]1C[C@@H]2[C@H]([C@@H](O)C[C@@]3(C)[C@H]2CC[C@]3(O)C(=O)CO)[C@@]2(C)C=CC(=O)C=C12	inactive	
CCCCC/C=C/C=C/C=O		33.3 µM (active)
O=C1OC2(c3cc(Br)c(O)c(Br)c3Oc3c2cc(Br)c(O)c3Br)c2c(Cl)c(Cl)c(Cl)c(Cl)c21		4.23 µM (active)
CC1COc2ccccc2N1C(=O)C(Cl)Cl (stereo not given)		8.19 µM (active)
CNC[C@H](O)c1cccc(O)c1	inactive	
BrC1CCC(Br)C(Br)CCC(Br)C(Br)CCC1Br (stereo not given)		2.95 µM (active)
CN(CCOc1ccc(CC2SC(=O)NC2=O)cc1)c1ccccn1 (stereo not given)		8.46 µM (active)
CC[Si](OC(C)=O)(OC(C)=O)OC(C)=O	inactive	0.195 µM (active)
Cc1ccc2n[nH]nc2c1	inactive	
